Substitutions are numbered along the chain they refer to.
B1: ACATTCTG (ssRNA)
RNA 1: GAGUUCUACAGUCCGACGAUCCCAACACAUUCUGCACCUGGAAUUCUCGGGUGCCAA
RNA 2: UGGAGUGUGACAAUGGUGUUUG
DNA 1: GATCGTCGGACTGTAGAACTC
DNA 2: TTGGCACCCGAGAATTCCA
modifications: constant regions annealed to DNA blockers; guide miR-122 5' phosphate
B2: GTACCCCA (ssRNA)
RNA 1: B1 RNA 1 with A27G, C28U, U30C, U31C, U33C, G34A
RNA 2: UGGAGUGUGACAAUGGUGUUUG
DNA 1: GATCGTCGGACTGTAGAACTC
DNA 2: TTGGCACCCGAGAATTCCA
modifications: constant regions annealed to DNA blockers; guide miR-122 5' phosphate
B3: GCATCTTA (ssRNA)
RNA 1: B1 RNA 1 with A27G, U31C, C32U, G34A
RNA 2: UGGAGUGUGACAAUGGUGUUUG
DNA 1: GATCGTCGGACTGTAGAACTC
DNA 2: TTGGCACCCGAGAATTCCA
modifications: constant regions annealed to DNA blockers; guide miR-122 5' phosphate
B4: GCGTCTTA (ssRNA)
RNA 1: B1 RNA 1 with A27G, A29G, U31C, C32U, G34A
RNA 2: UGGAGUGUGACAAUGGUGUUUG
DNA 1: GATCGTCGGACTGTAGAACTC
DNA 2: TTGGCACCCGAGAATTCCA
modifications: constant regions annealed to DNA blockers; guide miR-122 5' phosphate
B5: GTGCTCTA (ssRNA)
RNA 1: B1 RNA 1 with A27G, C28U, A29G, U30C, G34A
RNA 2: UGGAGUGUGACAAUGGUGUUUG
DNA 1: GATCGTCGGACTGTAGAACTC
DNA 2: TTGGCACCCGAGAATTCCA
modifications: constant regions annealed to DNA blockers; guide miR-122 5' phosphate
B6: GCACTTTA (ssRNA)
RNA 1: B1 RNA 1 with A27G, U30C, C32U, G34A
RNA 2: UGGAGUGUGACAAUGGUGUUUG
DNA 1: GATCGTCGGACTGTAGAACTC
DNA 2: TTGGCACCCGAGAATTCCA
modifications: constant regions annealed to DNA blockers; guide miR-122 5' phosphate
B7: ATACCCTA (ssRNA)
RNA 1: B1 RNA 1 with C28U, U30C, U31C, G34A
RNA 2: UGGAGUGUGACAAUGGUGUUUG
DNA 1: GATCGTCGGACTGTAGAACTC
DNA 2: TTGGCACCCGAGAATTCCA
modifications: constant regions annealed to DNA blockers; guide miR-122 5' phosphate
B8: GTACCCTA (ssRNA)
RNA 1: B1 RNA 1 with A27G, C28U, U30C, U31C, G34A
RNA 2: UGGAGUGUGACAAUGGUGUUUG
DNA 1: GATCGTCGGACTGTAGAACTC
DNA 2: TTGGCACCCGAGAATTCCA
modifications: constant regions annealed to DNA blockers; guide miR-122 5' phosphate
B9: GCGTTCCG (ssRNA)
RNA 1: B1 RNA 1 with A27G, A29G, U33C
RNA 2: UGGAGUGUGACAAUGGUGUUUG
DNA 1: GATCGTCGGACTGTAGAACTC
DNA 2: TTGGCACCCGAGAATTCCA
modifications: constant regions annealed to DNA blockers; guide miR-122 5' phosphate
B10: ATACCCCA (ssRNA)
RNA 1: B1 RNA 1 with C28U, U30C, U31C, U33C, G34A
RNA 2: UGGAGUGUGACAAUGGUGUUUG
DNA 1: GATCGTCGGACTGTAGAACTC
DNA 2: TTGGCACCCGAGAATTCCA
modifications: constant regions annealed to DNA blockers; guide miR-122 5' phosphate
B11: GCACCCTG (ssRNA)
RNA 1: B1 RNA 1 with A27G, U30C, U31C
RNA 2: UGGAGUGUGACAAUGGUGUUUG
DNA 1: GATCGTCGGACTGTAGAACTC
DNA 2: TTGGCACCCGAGAATTCCA
modifications: constant regions annealed to DNA blockers; guide miR-122 5' phosphate

The binders below were run against AGO2 L192P (Homo sapiens, UniProt Q9UKV8 1-859, L192P;S387D;S824A;S828D;S831D;S834A) (assay: RNA Bind-n-Seq (nitrocellulose filter binding and sequencing); miR-122 guide loaded in AGO2; 60 min incubation; 30 mM Tris pH 8.0, 100 mM potassium acetate, 2 mM magnesium acetate, 0.5 mM TCEP, 0.005% NP-40, 0.01 mg/ml yeast tRNA; 3 nM AGO2-miR-122, 100 nM RNA library; 60; high values mean tight binding). Conditions: protein: recombinant; tags: His6 (N-terminal, pFastBac HTA).
Chain of AGO2 L192P (Q9UKV8 whole entry L192P/S387D/S824A/S828D/S831D/S834A): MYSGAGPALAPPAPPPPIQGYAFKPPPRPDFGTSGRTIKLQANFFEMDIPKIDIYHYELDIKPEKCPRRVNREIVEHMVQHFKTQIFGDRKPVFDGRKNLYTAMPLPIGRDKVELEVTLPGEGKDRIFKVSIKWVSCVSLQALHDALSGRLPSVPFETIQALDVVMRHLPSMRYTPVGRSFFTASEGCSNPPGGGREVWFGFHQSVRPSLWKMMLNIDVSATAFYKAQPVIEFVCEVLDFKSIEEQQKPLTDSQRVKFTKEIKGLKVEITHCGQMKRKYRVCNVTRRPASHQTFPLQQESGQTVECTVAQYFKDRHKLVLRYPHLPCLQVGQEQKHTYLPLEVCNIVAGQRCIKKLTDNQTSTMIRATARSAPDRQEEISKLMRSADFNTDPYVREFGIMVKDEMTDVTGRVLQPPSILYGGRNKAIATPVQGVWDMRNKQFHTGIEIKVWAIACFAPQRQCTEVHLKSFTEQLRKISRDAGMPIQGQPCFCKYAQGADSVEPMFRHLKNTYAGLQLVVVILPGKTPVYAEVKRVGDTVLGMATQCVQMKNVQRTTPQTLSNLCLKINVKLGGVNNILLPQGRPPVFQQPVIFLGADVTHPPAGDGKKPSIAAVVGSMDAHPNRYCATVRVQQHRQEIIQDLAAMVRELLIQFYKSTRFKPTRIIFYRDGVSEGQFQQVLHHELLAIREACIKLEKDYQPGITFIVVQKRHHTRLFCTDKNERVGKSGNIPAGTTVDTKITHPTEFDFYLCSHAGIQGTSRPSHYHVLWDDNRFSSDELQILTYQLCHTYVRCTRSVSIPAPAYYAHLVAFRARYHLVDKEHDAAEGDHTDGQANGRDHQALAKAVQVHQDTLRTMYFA
Outline: (§1)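 His-tagged AGO2 was expressed in Sf9 insect cells by baculovirus, loaded with a synthetic guide RNA, and purified by Ni-NTA and a biotinylated capture oligo. Bound RNA was extracted, reverse-transcribed, barcode-amplified and Illumina-sequenced. Fold enrichment is each sequence's read fraction divided by its input-library read fraction.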

Binder | binding signal
B1 | 0.392 fold enrichment over input
B2 | 0.497 fold enrichment over input
B3 | 0.487 fold enrichment over input
B4 | 0.473 fold enrichment over input
B5 | 0.463 fold enrichment over input
B6 | 0.493 fold enrichment over input
B7 | 0.447 fold enrichment over input
B8 | 0.468 fold enrichment over input
B9 | 0.404 fold enrichment over input
B10 | 0.5 fold enrichment over input
B11 | 0.416 fold enrichment over input

Each binder was assayed against AGO2 A367P (Homo sapiens, UniProt Q9UKV8 1-859, A367P;S387D;S824A;S828D;S831D;S834A) in the same assay as above. Conditions: protein: recombinant; tags: His6 (N-terminal, pFastBac HTA).
Chain of AGO2 A367P (Q9UKV8 whole entry A367P/S387D/S824A/S828D/S831D/S834A): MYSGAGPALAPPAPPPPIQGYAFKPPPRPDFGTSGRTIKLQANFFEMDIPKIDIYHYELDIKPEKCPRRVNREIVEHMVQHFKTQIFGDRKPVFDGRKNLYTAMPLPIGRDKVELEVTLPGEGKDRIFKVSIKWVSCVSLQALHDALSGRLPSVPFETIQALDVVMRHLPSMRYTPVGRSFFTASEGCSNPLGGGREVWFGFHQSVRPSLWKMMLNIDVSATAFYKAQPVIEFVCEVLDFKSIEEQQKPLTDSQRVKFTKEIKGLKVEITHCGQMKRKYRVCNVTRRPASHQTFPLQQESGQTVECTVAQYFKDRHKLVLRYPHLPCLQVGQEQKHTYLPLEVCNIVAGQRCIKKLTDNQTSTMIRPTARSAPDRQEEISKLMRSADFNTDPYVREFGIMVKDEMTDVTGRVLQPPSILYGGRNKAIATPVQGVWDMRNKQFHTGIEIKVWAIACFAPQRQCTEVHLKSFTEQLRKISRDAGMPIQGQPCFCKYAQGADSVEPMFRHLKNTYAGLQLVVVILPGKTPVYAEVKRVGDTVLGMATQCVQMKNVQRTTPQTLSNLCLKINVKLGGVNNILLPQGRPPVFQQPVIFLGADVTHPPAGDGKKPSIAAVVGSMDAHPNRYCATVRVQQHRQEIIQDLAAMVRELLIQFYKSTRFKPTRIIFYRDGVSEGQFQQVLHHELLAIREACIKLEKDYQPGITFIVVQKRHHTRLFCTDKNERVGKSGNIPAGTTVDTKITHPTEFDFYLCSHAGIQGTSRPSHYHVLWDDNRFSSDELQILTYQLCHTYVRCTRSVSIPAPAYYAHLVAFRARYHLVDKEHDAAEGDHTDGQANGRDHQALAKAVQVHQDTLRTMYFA
Outline: as §1

Binder | binding signal
B1 | 0.13 fold enrichment over input
B2 | 0.247 fold enrichment over input
B3 | 0.189 fold enrichment over input
B4 | 0.2 fold enrichment over input
B5 | 0.178 fold enrichment over input
B6 | 0.209 fold enrichment over input
B7 | 0.148 fold enrichment over input
B8 | 0.168 fold enrichment over input
B9 | 0.149 fold enrichment over input
B10 | 0.177 fold enrichment over input
B11 | 0.171 fold enrichment over input

These binders were tested against AGO2 T357M (Homo sapiens, UniProt Q9UKV8 1-859, T357M;S387D;S824A;S828D;S831D;S834A) in the same assay as above. Conditions: protein: recombinant; tags: His6 (N-terminal, pFastBac HTA).
Chain of AGO2 T357M (Q9UKV8 whole entry T357M/S387D/S824A/S828D/S831D/S834A): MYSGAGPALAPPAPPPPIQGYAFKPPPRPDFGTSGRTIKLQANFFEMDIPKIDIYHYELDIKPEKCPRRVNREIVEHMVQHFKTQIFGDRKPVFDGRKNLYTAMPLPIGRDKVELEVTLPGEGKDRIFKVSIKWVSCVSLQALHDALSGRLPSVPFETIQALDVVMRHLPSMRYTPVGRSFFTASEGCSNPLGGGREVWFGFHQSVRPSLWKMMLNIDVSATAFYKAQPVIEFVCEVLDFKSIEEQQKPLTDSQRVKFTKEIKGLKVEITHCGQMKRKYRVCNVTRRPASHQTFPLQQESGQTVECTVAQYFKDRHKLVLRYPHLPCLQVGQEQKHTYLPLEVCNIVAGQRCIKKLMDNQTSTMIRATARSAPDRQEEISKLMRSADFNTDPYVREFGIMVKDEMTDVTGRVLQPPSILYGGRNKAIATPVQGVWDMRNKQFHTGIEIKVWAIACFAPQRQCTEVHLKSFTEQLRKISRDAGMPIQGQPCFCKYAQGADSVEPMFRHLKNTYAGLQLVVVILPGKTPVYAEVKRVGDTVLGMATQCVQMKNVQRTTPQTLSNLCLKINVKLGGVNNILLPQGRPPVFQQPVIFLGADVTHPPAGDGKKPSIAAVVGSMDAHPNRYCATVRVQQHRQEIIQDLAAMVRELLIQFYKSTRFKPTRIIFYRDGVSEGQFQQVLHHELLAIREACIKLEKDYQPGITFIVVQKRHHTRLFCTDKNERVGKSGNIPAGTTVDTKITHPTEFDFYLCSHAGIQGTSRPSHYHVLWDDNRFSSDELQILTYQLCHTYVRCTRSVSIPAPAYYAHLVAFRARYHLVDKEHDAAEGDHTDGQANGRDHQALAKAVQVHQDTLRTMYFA
Outline: as §1

Binder | binding signal
B1 | 0.531 fold enrichment over input
B2 | 0.616 fold enrichment over input
B3 | 0.676 fold enrichment over input
B4 | 0.656 fold enrichment over input
B5 | 0.601 fold enrichment over input
B6 | 0.763 fold enrichment over input
B7 | 0.496 fold enrichment over input
B8 | 0.602 fold enrichment over input
B9 | 0.583 fold enrichment over input
B10 | 0.552 fold enrichment over input
B11 | 0.566 fold enrichment over input

Each binder was assayed against AGO2 F182del (Homo sapiens, UniProt Q9UKV8 1-859, S387D;S824A;S828D;S831D;S834A;del182-182) in the same assay as above. Conditions: protein: recombinant; tags: His6 (N-terminal, pFastBac HTA).
Chain of AGO2 F182del (Q9UKV8 other isoform, or with tags, fused parts or gaps S387D;S824A;S828D;S831D;S834A;del182-182): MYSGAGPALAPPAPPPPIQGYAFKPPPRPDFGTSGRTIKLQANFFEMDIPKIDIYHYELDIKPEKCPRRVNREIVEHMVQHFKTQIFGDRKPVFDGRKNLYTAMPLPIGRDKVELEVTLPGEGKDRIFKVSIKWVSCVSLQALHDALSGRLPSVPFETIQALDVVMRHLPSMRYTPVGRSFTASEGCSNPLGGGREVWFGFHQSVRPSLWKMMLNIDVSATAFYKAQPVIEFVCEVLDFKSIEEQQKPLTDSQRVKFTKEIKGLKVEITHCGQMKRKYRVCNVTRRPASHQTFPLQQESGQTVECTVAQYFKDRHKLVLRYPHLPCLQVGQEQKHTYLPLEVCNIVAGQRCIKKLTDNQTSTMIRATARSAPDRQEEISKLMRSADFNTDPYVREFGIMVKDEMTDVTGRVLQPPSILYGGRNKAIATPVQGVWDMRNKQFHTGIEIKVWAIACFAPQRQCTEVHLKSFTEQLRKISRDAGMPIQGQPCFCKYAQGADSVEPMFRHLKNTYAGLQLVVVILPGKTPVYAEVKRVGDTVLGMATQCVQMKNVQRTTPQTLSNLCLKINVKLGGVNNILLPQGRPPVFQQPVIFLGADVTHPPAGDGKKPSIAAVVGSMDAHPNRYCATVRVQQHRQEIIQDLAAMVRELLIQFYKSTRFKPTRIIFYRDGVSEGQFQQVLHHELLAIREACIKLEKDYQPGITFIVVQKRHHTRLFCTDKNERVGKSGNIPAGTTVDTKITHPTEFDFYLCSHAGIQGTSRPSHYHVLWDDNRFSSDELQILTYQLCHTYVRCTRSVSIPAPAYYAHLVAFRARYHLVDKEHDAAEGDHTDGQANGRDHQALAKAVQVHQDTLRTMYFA
Outline: as §1

Binder | binding signal
B2 | 0.455 fold enrichment over input
B6 | 0.122 fold enrichment over input
B10 | 0.199 fold enrichment over input
B11 | 0.176 fold enrichment over input
